A selection: hits, their analogues and other compounds. The true share with any hit is near 0.8%.
TRHR enhancer-1: qHTS for Small Molecule Agonists and Allosteric Enhancers of Human TRH Receptor: Primary Screen for Enhancers; TRHR cells, fluo-8 calcium fluorescence, EC20 TRH enhancement; enhancement, % at 2 µM; actives 0.66% (n = 360,000); in the data active = enhancement above about 30%
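TRHR-expressing cells loaded with fluo-8 calcium dye were read kinetically (ex 480/em 530) during compound addition, then stimulated with an EC20 of TRH (10 nM final). Enhancement of the Gq-mediated intracellular calcium response was scored.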
TRHR agonist-1: qHTS for Small Molecule Agonists and Allosteric Enhancers of Human TRH Receptor: Primary Screen for Agonists. Thyrotropin-releasing hormone receptor (Homo sapiens), P34981. TRHR cells, calcium flux fluo-8, FDSS agonist mode. activation, % at 2 µM. actives 0.18% (n = 360,000); in the data active = activation above about 30%
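TRHR-expressing cells loaded with fluo-8 calcium dye; 23 nL library compound pin-transferred, kinetic FDSS fluorescence (Ex 480/Em 530) recorded about 180 s for agonist-induced calcium release, before a 10 nM TRH EC20 addition for potentiator mode.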
Glioma ERSR ind: qHTS for Inducers of the Endoplasmic Reticulum Stress Response (ERSR) in Human Glioma: qHTS; U87-MG GRP78 promoter luciferase reporter, 16 h; Potency, µM, hits mostly activators; actives 0.02% (n = 420,000); AID 602332, 2012; also: series mostly up to about 76 µM; nearly all actives have a fitted effect of over 35% in size
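ERSR induction read as luciferase luminescence (Bright-Glo, 10 min at room temperature) in stably transfected human U87-MG glioma cells exposed to compounds for 16 h, using GRP78 as sensor.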
TRPML1 agonist: qHTS for Agonists of the Human Mucolipin Transient Receptor Potential 1 (TRPML1); Mucolipin-1 (Homo sapiens), Q9GZU1; TRPML1-expressing cells, Ca2+ dye fluorescence, FDSS; activation, % (no concentration beside the values); actives 0.12% (n = 410,000); AID 624414, 2012; in the data active = activation above about 50%; inconclusive = mostly about 30% to 49%
Target sequence (Q9GZU1 whole entry, looked up): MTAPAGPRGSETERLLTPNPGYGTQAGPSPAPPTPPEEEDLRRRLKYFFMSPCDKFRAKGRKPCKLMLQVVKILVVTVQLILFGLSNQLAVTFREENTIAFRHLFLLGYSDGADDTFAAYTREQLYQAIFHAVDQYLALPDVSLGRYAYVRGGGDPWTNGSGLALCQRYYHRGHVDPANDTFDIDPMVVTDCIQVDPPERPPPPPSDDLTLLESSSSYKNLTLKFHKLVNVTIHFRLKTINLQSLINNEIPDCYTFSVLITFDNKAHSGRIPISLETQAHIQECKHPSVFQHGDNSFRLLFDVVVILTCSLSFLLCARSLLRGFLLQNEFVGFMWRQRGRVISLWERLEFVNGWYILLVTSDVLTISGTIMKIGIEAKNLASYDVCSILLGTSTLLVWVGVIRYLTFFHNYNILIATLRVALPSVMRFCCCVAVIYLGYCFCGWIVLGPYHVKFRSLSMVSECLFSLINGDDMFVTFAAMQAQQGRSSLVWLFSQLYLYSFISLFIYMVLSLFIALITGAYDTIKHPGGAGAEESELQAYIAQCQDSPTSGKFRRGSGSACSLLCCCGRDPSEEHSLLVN
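Cells: TRPML1-DL, 1X Tet inducer, ~16 h at 37 degrees C/5% CO2. Dye: ABD Ca8 no-wash + quencher, 45-90 min RT. Read: 10 s baseline, compound add, 110 s agonist phase; 54-4 EC80 (4uM final), 110 s antagonist phase.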
TRPML1 blocker: qHTS for Inhibitors of the Human Mucolipin Transient Receptor Potential 1 (TRPML1) | Mucolipin-1 (Homo sapiens), Q9GZU1 | TRPML1-inducible cells, Ca2+ dye fluorescence, FDSS; hits give low values; inhibition of EC80 agonist-evoked calcium signal | activity change, negative = inhibition, % (test concentration not listed) | actives 0.02% (n = 390,000); in the data active = activity change below about -50%; inconclusive = between about -30% and that limit;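 also: stimulus is agonist 54-4 at its EC80 concentration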
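Calcium fluorescence in TRPML1-DL cells induced overnight with Tet: a 110 s read after compound pin addition, then a 110 s antagonist read after challenge with 54-4 at 4 uM final (EC80).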
TRHR enhancer-2: qHTS for Small Molecule Agonists and Allosteric Enhancers of Human TRH Receptor: Confirmation Screen for Enhancers | activity change, negative = inhibition, % at 46.1 µM | TRH receptor cell assay, enhancer confirmation qHTS | shares compounds with TRHR enhancer-1 | 970 tested, under 10 active;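 also: compound effect scored on response to added TRH at EC20 of 10 nM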
TRHR agonist-2: qHTS for Small Molecule Agonists and Allosteric Enhancers of Human TRH Receptor: Confirmation Screen for Agonists | Potency, µM (top dose mostly 46.1 µM), actives largely listed as activators | shares compounds with TRHR enhancer-1 | TRHR-expressing cells, agonist activation read-out | actives 8% (n = 970); also: nearly all actives have a fitted effect of over 75% in size
A number is an active result; . = inactive; ? = inconclusive; / = not tested or not shown. Unless noted, calls follow the shape of the dose curve; as a rule, active = well fitted curve in the direction sought with a large enough effect; inconclusive = small, poorly fitted or top-dose-only effect, or another doubt; inactive = no such curve, though single readings can be large; an effect the other way counts as inactive or inconclusive.

SMILES	TRHR enhancer-1	TRHR agonist-1	Glioma ERSR ind	TRPML1 agonist	TRPML1 blocker	TRHR enhancer-2	TRHR agonist-2
O=C(N/N=C/c1c(O)n(Cc2ccccc2)c(=O)c2ccccc12)c1cccnc1	.	30	.	.	.	.	21µM
Nc1c(-c2ccccc2)cc[nH]c1=O	.	.	/	/	/	/	/
COc1ccccc1CN(C)C(=O)CN1CCN(S(=O)(=O)c2ccc3c(c2)OCCCO3)CC1	55	.	.	.	.	.	.
Cc1cc(C)c2nc(SC(C)C(=O)NCC(=O)Nc3ccc(F)c(F)c3F)cc(C)c2c1 (configuration not stated)	.	.	.	.	.	/	/
CCCCCn1nc(-c2ccccc2)c2nc3ccccc3nc21	.	.	.	.	.	.	16.4µM
O=C(c1ccc2c(c1)OCO2)N(Cc1cc2cc3c(cc2nc1N1CCOCC1)CCC3)CC1CCCO1 (configuration not stated)	/	/	.	/	/	/	/
CC(=O)NS(=O)(=O)c1ccc(NC(=O)c2ccc(Cl)cc2[N+](=O)[O-])cc1	50	.	.	.	.	.	.
Cn1nc(C(=O)NCc2ccc(F)cc2)cc1C(=O)NCc1ccc(F)cc1	46.1	.	.	.	.	.	.
O=C(Cc1nc2ccccc2[nH]c1=O)c1ccccc1	.	31	.	.	.	.	?
COC(=O)/C(C#N)=C1/C=Cc2ccccc2N1	54	.	.	.	.	.	?
COc1ccc(NC(=O)c2ccc(-c3cccc(Cl)c3C)o2)cc1	.	.	.	.	.	/	/
Cc1cnc(-n2ncc(C(=O)NCCCc3ccncc3)c2C)nc1-c1ccc(F)cc1	/	/	.	/	/	/	/
COCc1ccc(CN2Cc3ccccc3OC(c3ccccc3F)C2)o1 (configuration not stated)	/	/	.	/	/	/	/
COc1ccc(-n2ncc3c(N(C)C4CCCCC4)ncnc32)cc1	.	.	.	.	.	/	/
COc1ccccc1CNc1ncnc2sc(C(=O)N(C)C(C)C)c(C)c12	/	/	.	/	/	/	/
O=C(CSc1ncnc2sc3c(c12)CCCC3)c1ccccc1	.	.	.	.	.	/	/
CCN1C(=O)c2ccccc2C1Nc1cccc(OCCN2CCCCC2)c1 (configuration not stated)	/	/	.	/	/	/	/
O=C(CN1CCCC1)N1c2ccccc2Sc2ccc(C(F)(F)F)cc21	.	.	?	.	.	/	/
Cc1occc1C(=O)Nc1cccc(-c2nc(CNC(=O)c3ccc4ccccc4n3)c(C)o2)c1	/	/	.	/	/	/	/
COc1cc(C)c(CN2CCc3nnc(C(C)NC(=O)c4cc(F)ccc4F)n3CC2)cc1C (configuration not stated)	/	/	.	/	/	/	/
CCN(CC)c1ccc(/C=N/NC(=O)c2cccc(S(=O)(=O)N3CCOCC3)c2)c(O)c1	.	39.3	.	.	.	.	?
O=C(NCC1Cc2cc(-c3cnc4ccccc4c3)cc(F)c2O1)c1cnsn1 (configuration not stated)	/	/	.	/	/	/	/
CCCn1nnnc1SCC(=O)NC1CCCC1	.	.	.	.	.	/	/
COc1ccc(CCN(C)C(=O)c2cnn(-c3nccc(-c4ccc(C)o4)n3)c2C)cc1OC	/	/	.	/	/	/	/
Cc1ccc(C(=O)N(Cc2cc3cc4c(cc3nc2N2CCOCC2)CCC4)CC2CCCO2)s1 (configuration not stated)	/	/	.	/	/	/	/
SMILES	TRHR enhancer-1	TRHR agonist-1	Glioma ERSR ind	TRPML1 agonist	TRPML1 blocker	TRHR enhancer-2	TRHR agonist-2
CCCN1CCC(CCOc2ccccc2)(C(=O)OCC)CC1	55.7	.	.	.	.	.	.
CCCCOc1ccc(C(=O)NCC(=O)N2CC(C)CC(C)C2)cc1 (configuration not stated)	.	39.9	.	.	.	.	.
COc1cnc(-c2ccccc2)nc1Oc1cccc(C)c1	59	.	.	.	.	.	.
O=C(Cc1ccccc1)N1CCNCC1	55	.	.	.	.	.	.
CCCCCCc1cc2cc(C(=O)Nc3ccccc3)c(=O)oc2cc1O	.	30.1	.	.	.	.	.
O=C(Cc1ccc(Cl)cc1)Nc1ccc(N2CCCC2)cc1	.	.	.	.	.	/	/
CCCCCc1ccc(OCCCC[n+]2ccc(C)cc2)c(CCCCC)c1	.	35.0	.	.	.	.	?
COc1ccc(Cn2c(O)c(C=Nc3ccc(OC)cc3)c3ccccc3c2=O)cc1	.	.	.	.	.	/	/
COc1ccccc1-n1c(SCC(N)=O)nnc1-c1ccc(S(=O)(=O)N2CCCCC2)cc1	.	.	.	.	.	/	/
Cc1cc2c(s1)c1cnn(Cc3cccc(Br)c3)c(=O)c1n2C	.	.	/	/	/	/	/
CC(=O)Nc1sc(/C(C#N)=C/c2ccc(Cl)c(Cl)c2)nc1-c1ccc(C)cc1	.	68	.	75	?	.	7.3µM
COc1ccc(/C=C2\SC(=O)N(CCC(=O)Nc3ccccc3)C2=O)cc1OC	57	.	.	.	.	.	.
Cc1ccc2c(c1)c(Sc1ccccc1)c(CC(=O)O)n2C	.	99	.	.	.	.	.
Cc1cc(SC(C)C(=O)NCC(=O)Nc2ccc(F)c(F)c2F)nc2ccccc12 (configuration not stated)	43.5	.	.	.	.	?	.
CSc1ccc(S(=O)(=O)NC(C)c2ccccc2)cc1 (configuration not stated)	.	.	.	.	.	/	/
CN1C(=O)c2cccc3c(N(C)C)ccc(c23)C1=O	.	44	.	.	.	.	16µM
COc1ccc(NC(=O)CNC(=O)c2ccco2)cc1	.	.	.	.	.	/	/
Cc1ccccc1NC(=O)CSc1nc(N)c(C#N)c(-c2cccs2)c1C#N	.	.	.	.	.	/	/
c1coc(-c2ccnc3ncnn23)c1	49	.	.	.	.	.	.
Cc1cccn2c(=O)c(C=Nc3ccc(Cl)cc3)c(NCCO)nc12	.	.	.	.	.	/	/
COc1ccc(C(=O)C2CCN(CC(=O)Nc3ccc(OC)cc3OC)CC2)cc1	.	.	.	.	.	/	/
CCCCCc1ccc(OCCCC[n+]2ccccc2)c(CCCCC)c1	.	.	.	.	.	/	/
